# In PubChem BioAssay AID1159580 (chemical genetic matrix, 2015):
# The whole screen tested about 5,500 compounds, of which about 2,000 (36%) were called active. About 18% were inconclusive and are not listed. This is one part of the list. A number with no mark means an inactive call. No stated cut-off is given here; in the data, active means normalized growth mostly below about 0.91 (no sharp cut-off); inconclusive means no clear call, values can overlap the other calls; inactive means mostly above about 0.92.
# Test: chemical genetic growth profiling, strain panel (AID 1159580);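 further: tested at 20 µM; growth read once vehicle control cultures reached saturation at 30 °C; 1 = growth at the plate median or of vehicle wells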
# Details: S. cerevisiae deletion strains, growth OD
compound,measurement,setting,value
C/C(Cc1nnn(-c2cc(C)on2)n1)=N/OC(=O)Nc1ccc(Cl)cc1,normalized growth,"locus YAR019C, strain CDC15, stronger effect = lower value",0.989
same,normalized growth,"locus YBL105C, strain PKC1, stronger effect = lower value",0.978
same,normalized growth,"locus YBR135W, strain CKS1, stronger effect = lower value",0.988
same,normalized growth,"locus YBR136W, strain MEC1, stronger effect = lower value",0.985
same,normalized growth,"locus YBR160W, strain CDC28, stronger effect = lower value",0.993
same,normalized growth,"locus YDL017W, strain CDC7, stronger effect = lower value",0.974
same,normalized growth,"locus YDL028C, strain MPS1, stronger effect = lower value",0.989
same,normalized growth,"locus YDL101C, strain DUN1, stronger effect = lower value",1
same,normalized growth,"locus YDL108W, strain KIN28, stronger effect = lower value",0.982
same,normalized growth,"locus YDL132W, strain cdc53, stronger effect = lower value",0.975
same,normalized growth,"locus YDL214C, strain PRR2, stronger effect = lower value",0.956
same,normalized growth,"locus YDR052C, strain DBF4, stronger effect = lower value",0.988
same,normalized growth,"locus YDR054C, strain cdc34, stronger effect = lower value",0.975
same,normalized growth,"locus YDR226W, strain ADK1, stronger effect = lower value",0.97
same,normalized growth,"locus YDR477W, strain SNF1, stronger effect = lower value",0.899
same,normalized growth,"locus YER123W, strain YCK3, stronger effect = lower value",0.954
same,normalized growth,"locus YER133W, strain GLC7, stronger effect = lower value",0.95
same,normalized growth,"locus YFL009W, strain cdc4, stronger effect = lower value",0.98
same,normalized growth,"locus YFL029C, strain CAK1, stronger effect = lower value",0.992
same,normalized growth,"locus YFR003C, strain YPI1, stronger effect = lower value",0.979
same,normalized growth,"locus YFR019W, strain FAB1, stronger effect = lower value",0.989
same,normalized growth,"locus YFR028C, strain CDC14, stronger effect = lower value",0.975
same,normalized growth,"locus YGR040W, strain KSS1, stronger effect = lower value",0.941
same,normalized growth,"locus YGR052W, strain FMP48, stronger effect = lower value",0.971
same,normalized growth,"locus YGR092W, strain DBF2, stronger effect = lower value",0.877
same,normalized growth,"locus YHR030C, strain SLT2, stronger effect = lower value",0.733 (active)
same,normalized growth,"locus YHR079C, strain IRE1, stronger effect = lower value",0.754
same,normalized growth,"locus YHR082C, strain KSP1, stronger effect = lower value",1.05
same,normalized growth,"locus YHR205W, strain SCH9, stronger effect = lower value",0.787
same,normalized growth,"locus YIL147C, strain SLN1, stronger effect = lower value",0.973
same,normalized growth,"locus YJL095W, strain BCK1, stronger effect = lower value",0.793
same,normalized growth,"locus YJL128C, strain PBS2, stronger effect = lower value",0.921
same,normalized growth,"locus YJL157C, strain FAR1, stronger effect = lower value",0.956
same,normalized growth,"locus YJR016C, strain ILV3, stronger effect = lower value",0.977
same,normalized growth,"locus YJR066W, strain TOR1 (second series), stronger effect = lower value",0.6 (active)
same,normalized growth,"locus YJR066W, strain TOR1, stronger effect = lower value",0.992
same,normalized growth,"locus YKL048C, strain ELM1, stronger effect = lower value",0.994
same,normalized growth,"locus YKL067W, strain YNK1, stronger effect = lower value",0.946
same,normalized growth,"locus YKL101W, strain HSL1, stronger effect = lower value",0.929
same,normalized growth,"locus YKL193C, strain SDS22, stronger effect = lower value",0.977
same,normalized growth,"locus YKL203C, strain TOR2, stronger effect = lower value",1.03
same,normalized growth,"locus YLR113W, strain HOG1, stronger effect = lower value",0.826 (active)
same,normalized growth,"locus YLR133W, strain CKI1, stronger effect = lower value",0.96
same,normalized growth,"locus YLR403W, strain SFP1, stronger effect = lower value",0.933
same,normalized growth,"locus YML070W, strain DAK1, stronger effect = lower value",0.944
same,normalized growth,"locus YMR001C, strain CDC5, stronger effect = lower value",0.983
same,normalized growth,"locus YMR205C, strain PFK2 (second series), stronger effect = lower value",0.936
same,normalized growth,"locus YMR277W, strain FCP1, stronger effect = lower value",0.978
same,normalized growth,"locus YNL006W, strain LST8, stronger effect = lower value",0.98
same,normalized growth,"locus YNL020C, strain ARK1, stronger effect = lower value",0.923
same,normalized growth,"locus YNL161W, strain CBK1, stronger effect = lower value",0.973
same,normalized growth,"locus YNL183C, strain NPR1, stronger effect = lower value",0.977
same,normalized growth,"locus YNL207W, strain RIO2, stronger effect = lower value",0.981
same,normalized growth,"locus YNL222W, strain SSU72, stronger effect = lower value",0.993
same,normalized growth,"locus YNL307C, strain MCK1 (second series), stronger effect = lower value",0.907
same,normalized growth,"locus YOL078W, strain AVO1, stronger effect = lower value",0.986
same,normalized growth,"locus YOL136C, strain PFK27, stronger effect = lower value",0.946
same,normalized growth,"locus YOR061W, strain CKA2, stronger effect = lower value",0.988
same,normalized growth,"locus YOR119C, strain RIO1, stronger effect = lower value",1.01
same,normalized growth,"locus YOR231W, strain MKK1, stronger effect = lower value",0.954
same,normalized growth,"locus YOR329C, strain SCD5, stronger effect = lower value",0.982
same,normalized growth,"locus YPL031C, strain PHO85, stronger effect = lower value",0.924
same,normalized growth,"locus YPL153C, strain RAD53, stronger effect = lower value",0.953
same,normalized growth,"locus YPL204W, strain HRR25, stronger effect = lower value",0.954
same,normalized growth,"locus YPL209C, strain IPL1, stronger effect = lower value",0.985
same,normalized growth,"locus YPL256C, strain CLN2, stronger effect = lower value",0.86
same,normalized growth,"locus YPR025C, strain CCL1, stronger effect = lower value",0.991
same,normalized growth,"locus YPR106W, strain ISR1, stronger effect = lower value",0.98
same,normalized growth,"locus YPR111W, strain DBF20, stronger effect = lower value",0.975
same,normalized growth,"strain NNK1, stronger effect = lower value",0.967
same,normalized growth,"strain TSCII, stronger effect = lower value",0.98
